# The full ranking holds about 2,900 compounds; the median of “NF-kB SEAP reporter activity, fold change vs agonist alone” is about 0.99, and the highest 2% start at about 2.6. What follows is part of a selection rich in the highest values, with near analogues and random picks from the rest.
# Tests used:
# RAW-Dual [1] = assay: NF-kB SEAP reporter activity, fold change vs agonist alone; higher = enhanced NF-kB activity
# How it was run: (§1)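 RAW-Dual macrophages were seeded in DMEM at 50,000 cells/well in 384-well plates, given 50 nL of library stock by pin tool, and given a PRR agonist 1 h later. Plates were held at 37 °C, 5% CO2 for 20 hours, after which supernatant was read for IRF by QuantiLuc luminescence and for NF-κB by QuantiBlue absorbance at 620 nm. Reporter activity is expressed as fold change over wells that received agonist alone. A well was called cytotoxic when IncuCyte confluency fell below 70% of agonist controls in both mask sets.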
# RAW-Dual [2] = assay: NF-kB SEAP reporter activity, fold change vs agonist alone; cytotoxicity flag (confluency mask): not cytotoxic; higher = enhanced NF-kB activity
# How it was run: as §1
# RAW-Dual [3] = assay: NF-kB SEAP reporter activity, fold change vs agonist alone; cytotoxicity flag (confluency mask): cytotoxic (confluency <70% of control); higher = enhanced NF-kB activity
# How it was run: as §1
# [4] = library stock concentration (final ~1000-fold dilution): 10 mM, cytotoxicity flag (confluency mask): not cytotoxic, agonist: MPLA (TLR4) […]
# [5] = library stock concentration (final ~1000-fold dilution): 10 mM, cytotoxicity flag (confluency mask): not cytotoxic, agonist: Imiquimod (TLR7) […]
# [6] = agonist: ODN 1826 (TLR9) 0.5 ug/mL
# [7] = agonist: Pam2CSK4 (TLR2/6) 0.1 ug/mL
# [8] = agonist: Pam3CSK4 (TLR2/1) 0.1 ug/mL
compound,measurement,setting,value
O=C1N=C(O)CN1N=Cc1ccc(-c2ccc([N+](=O)[O-])cc2)o1,NF-kB SEAP reporter activity,RAW-Dual [1]; [4],1.03
CN1CCN(Cc2ccc(-c3cnc4[nH]cc(-c5ccc6[nH]ccc6c5)c4c3)cc2)CC1,NF-kB SEAP reporter activity,RAW-Dual [1]; [5],0.132
same,NF-kB SEAP reporter activity,RAW-Dual [1]; [4],0.242
c1cncc(CN2CCC(n3ncc4c(N5CCOCC5)nc(-c5ccc6[nH]ccc6c5)nc43)CC2)c1,NF-kB SEAP reporter activity,RAW-Dual [1]; [5],0.96
same,NF-kB SEAP reporter activity,RAW-Dual [1]; [4],0.899
COC(=O)Nc1ccc(-c2nc(N3CCOCC3)c3cnn(C4CCN(C(=O)OC)CC4)c3n2)cc1 (library stock concentration (final ~1000-fold dilution): 10 mM),NF-kB SEAP reporter activity,RAW-Dual [2]; agonist: LPS (TLR4) 0.1 ug/mL,0.888
same,NF-kB SEAP reporter activity,RAW-Dual [2]; [6],0.912
same,NF-kB SEAP reporter activity,RAW-Dual [2]; [7],0.867
same,NF-kB SEAP reporter activity,RAW-Dual [2]; [8],0.873
CN1CCN(Cc2ccc(-c3cnc4[nH]cc(-c5ccc6[nH]ccc6c5)c4c3)cc2)CC1 (library stock concentration (final ~1000-fold dilution): 10 mM),NF-kB SEAP reporter activity,RAW-Dual [2]; agonist: LPS (TLR4) 0.1 ug/mL,0.216
same,NF-kB SEAP reporter activity,RAW-Dual [2]; [6],0.181
same,NF-kB SEAP reporter activity,RAW-Dual [2]; [7],0.0629
same,NF-kB SEAP reporter activity,RAW-Dual [2]; [8],0.138
c1cncc(CN2CCC(n3ncc4c(N5CCOCC5)nc(-c5ccc6[nH]ccc6c5)nc43)CC2)c1 (library stock concentration (final ~1000-fold dilution): 10 mM),NF-kB SEAP reporter activity,RAW-Dual [2]; agonist: LPS (TLR4) 0.1 ug/mL,2.91
same,NF-kB SEAP reporter activity,RAW-Dual [2]; [6],0.951
same,NF-kB SEAP reporter activity,RAW-Dual [2]; [7],1.44
same,NF-kB SEAP reporter activity,RAW-Dual [2]; [8],0.777
COC(=O)Nc1ccc(-c2nc(N3CCOCC3)c3cnn(C4CCN(C(=O)OC)CC4)c3n2)cc1,NF-kB SEAP reporter activity,RAW-Dual [1]; [5],0.976
same,NF-kB SEAP reporter activity,RAW-Dual [1]; [4],0.895
Cc1cnc(NC(=O)Nc2cc(Br)c(C)cc2OCC2CNCCO2)cn1 (centres undefined),NF-kB SEAP reporter activity,RAW-Dual [1]; [5],0.872
same,NF-kB SEAP reporter activity,RAW-Dual [1]; [4],0.946
Cc1cnc(NC(=O)Nc2cc(Br)c(C)cc2OCC2CNCCO2)cn1 (centres undefined) (library stock concentration (final ~1000-fold dilution): 10 mM),NF-kB SEAP reporter activity,RAW-Dual [2]; agonist: LPS (TLR4) 0.1 ug/mL,0.68
same,NF-kB SEAP reporter activity,RAW-Dual [2]; [6],0.903
same,NF-kB SEAP reporter activity,RAW-Dual [2]; [7],0.51
same,NF-kB SEAP reporter activity,RAW-Dual [2]; [8],0.818
CCC(N)CNc1ccnc(-c2cc(-c3cnn(C)c3)ccc2O)n1.Cl.Cl (centres undefined),NF-kB SEAP reporter activity,"RAW-Dual [1]; library stock concentration (final ~1000-fold dilution): 10 mM, cytotoxicity flag (confluency mask): cytotoxic (confluency <70% of control), agonist: Imiquimod (TLR7) […]",0.144
same,NF-kB SEAP reporter activity,"RAW-Dual [1]; library stock concentration (final ~1000-fold dilution): 10 mM, cytotoxicity flag (confluency mask): cytotoxic (confluency <70% of control), agonist: MPLA (TLR4) […]",0.254
CCC(N)CNc1ccnc(-c2cc(-c3cnn(C)c3)ccc2O)n1.Cl.Cl (centres undefined) (library stock concentration (final ~1000-fold dilution): 10 mM),NF-kB SEAP reporter activity,RAW-Dual [3]; agonist: LPS (TLR4) 0.1 ug/mL,0.267
same,NF-kB SEAP reporter activity,RAW-Dual [3]; [6],0.195
same,NF-kB SEAP reporter activity,RAW-Dual [3]; [7],0.0684
same,NF-kB SEAP reporter activity,RAW-Dual [3]; [8],0.127
N=C(N)NCCCCC1NC(=O)CCSSCC(C(N)=O)NC(=O)C2CCCN2C(=O)C(Cc2c[nH]c3ccccc23)NC(=O)C(CC(=O)O)NC(=O)CNC1=O (centres undefined) (library stock concentration (final ~1000-fold dilution): 10 mM water),NF-kB SEAP reporter activity,RAW-Dual [2]; agonist: LPS (TLR4) 0.1 ug/mL,1.2
same,NF-kB SEAP reporter activity,RAW-Dual [2]; [6],1.15
same,NF-kB SEAP reporter activity,RAW-Dual [2]; [7],1.24
same,NF-kB SEAP reporter activity,RAW-Dual [2]; [8],1.06
N=C(N)NCCCCC1NC(=O)CCSSCC(C(N)=O)NC(=O)C2CCCN2C(=O)C(Cc2c[nH]c3ccccc23)NC(=O)C(CC(=O)O)NC(=O)CNC1=O (centres undefined),NF-kB SEAP reporter activity,"RAW-Dual [1]; library stock concentration (final ~1000-fold dilution): 10 mM water, cytotoxicity flag (confluency mask): not cytotoxic, agonist: Imiquimod (TLR7) […]",0.957
same,NF-kB SEAP reporter activity,"RAW-Dual [1]; library stock concentration (final ~1000-fold dilution): 10 mM water, cytotoxicity flag (confluency mask): not cytotoxic, agonist: MPLA (TLR4) […]",1.11
O=c1cc(N2CCOCC2)oc2c(-c3ccc4c(c3)OCCO4)csc12,NF-kB SEAP reporter activity,RAW-Dual [1]; [5],1.57
same,NF-kB SEAP reporter activity,RAW-Dual [1]; [4],2.36
O=c1cc(N2CCOCC2)oc2c(-c3ccc4c(c3)OCCO4)csc12 (library stock concentration (final ~1000-fold dilution): 10 mM),NF-kB SEAP reporter activity,RAW-Dual [2]; agonist: LPS (TLR4) 0.1 ug/mL,6.86
same,NF-kB SEAP reporter activity,RAW-Dual [2]; [6],2.26
same,NF-kB SEAP reporter activity,RAW-Dual [2]; [7],0.957
same,NF-kB SEAP reporter activity,RAW-Dual [2]; [8],2.84
CC(Nc1cc(F)cc(F)c1)c1cc(C(=O)N(C)C)cc2c(=O)cc(N3CCOCC3)oc12 (centres undefined),NF-kB SEAP reporter activity,RAW-Dual [1]; [5],0.569
same,NF-kB SEAP reporter activity,RAW-Dual [1]; [4],1.21
CC(Nc1cc(F)cc(F)c1)c1cc(C(=O)N(C)C)cc2c(=O)cc(N3CCOCC3)oc12 (centres undefined) (library stock concentration (final ~1000-fold dilution): 10 mM),NF-kB SEAP reporter activity,RAW-Dual [2]; agonist: LPS (TLR4) 0.1 ug/mL,1.67
same,NF-kB SEAP reporter activity,RAW-Dual [2]; [6],1.01
same,NF-kB SEAP reporter activity,RAW-Dual [2]; [7],1.02
same,NF-kB SEAP reporter activity,RAW-Dual [2]; [8],1.13

# Source: the supplement of paper PMC10037445
